Calls of active or inactive are those of the source. How the calls were made is not given here.
Columns and labels:
[1] = Immunotoxin (HA22) sensitization/mitigation study. Vehicle arm (PBS) (AID 1159510); conditions: cancer cells viability with PBS vehicle (HA22 study); series mostly up to 46.1 µM
[2] = Immunotoxin (SS1P) sensitization/mitigation study. Vehicle arm (DMEM) (AID 1159513); conditions: cell viability with vehicle (DMEM); series mostly up to 46.1 µM
Potency means the concentration at half of the fitted maximal effect.

SMILES: CNCc1ccc(-c2[nH]c3cc(F)cc4c3c2CCNC4=O)cc1
- Potency [1]: 20.9 µM (active)

SMILES: O=C(Nc1ccccc1-c1cn2c(CN3CCNCC3)csc2n1)c1cnc2ccccc2n1
- Potency [1]: 26.4 µM (active)

SMILES: CN(C)Cc1ccc(-c2nc3cccc4c3n2CCNC4=O)cc1
- Potency [1]: 23.5 µM (active)

SMILES: CN(C)c1ccc(Nc2nc(N)n(C(=O)c3c(F)cccc3F)n2)cc1
- Potency [1]: 20.9 µM (active)

SMILES: Cc1c(C(=O)Nc2ccc(N3C[C@@H](C)O[C@@H](C)C3)nc2)cccc1-c1ccc(OC(F)(F)F)cc1
- Potency [1]: 20.9 µM (active)
- Potency [2]: 23.5 µM (active)

SMILES: CC(NC(=O)Cc1cc(F)cc(F)c1)C(=O)NC(C(=O)OC(C)(C)C)c1ccccc1 (centres undefined)
- Potency [1]: inactive
- Potency [2]: inactive

SMILES: O=C(NCCS(=O)(=O)c1ccc(C(F)(F)F)cn1)c1ccc(Cl)cc1
- Potency [1]: inactive
- Potency [2]: inactive

SMILES: COc1cc2c(Oc3ccc(-c4cnc(Nc5ccc(F)cc5)n(C)c4=O)cc3F)ccnc2cc1OCCCN1CCOCC1
- Potency [1]: 18.7 µM (active)
- Potency [2]: 20.9 µM (active)

SMILES: C=C1C(=CC=C2CCCC3(C)[C@@H]([C@H](C)C=CC=CC(O)(CC)CC)CC[C@@H]23)C[C@@H](O)C[C@@H]1O (some centres undefined)
- Potency [1]: 23.5 µM (active)
- Potency [2]: 20.9 µM (active)

Source: PubChem BioAssay (NCATS)
